Screen size: about 37,000 compounds; about 100 (0.27%) were called active. The sample as a whole holds a higher share of actives than the screen did. A number with no mark means an inactive call. Cut-off read from the data, not from the text of the source: active = inhibition above about 85%; inconclusive = no clear call, values can overlap the other calls; inactive = below about 68%.
experiment: inhibitors of MITF, primary screen, MITF inhibitor project, cell-based, luminescence (AID 2240); settings: TRPM1 promoter luciferase, 24 h, hits give high values, concentration not given here;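 note: human melanocyte line stably carrying TRPM1 promoter luciferase reporter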

SMILES | inhibition
Cc1ccc(S(=O)(=O)N(C)C[C@H]2Oc3c(NS(=O)(=O)c4ccc(Cl)cc4)cccc3C(=O)N([C@H](C)CO)C[C@@H]2C)cc1 | 0.159%
CCN(c1ccccc1)S(=O)(=O)c1ccc(C)cc1 | 12.9%
NC(=S)c1cnn2c(C(F)(F)F)cc(C(F)(F)F)nc12 | 6.61%
O=C(c1ccc(NCc2cccnc2)c([N+](=O)[O-])c1)N1CCCCC1 | 6.72%
O=C(c1nc2ncccn2n1)N(Cc1ccccc1)Cc1ccccc1 | 3.11%
COC(=O)c1c(-c2cccnc2)csc1NC(=O)c1cc(-c2ccc(C)o2)nc2ccccc12 | -34.4%
C=CCn1c2ccccc2c2nnc(SCC(=O)N3c4ccccc4Sc4ccccc43)nc21 | 27.5%
COc1ccccc1NC(=O)CN(c1ccc(Br)c(C)c1)S(C)(=O)=O | -1.36%
C[C@H]1CN([C@@H](C)CO)C(=O)c2cc(NC(=O)c3ccncc3)ccc2O[C@H]1CN(C)Cc1ccc(C(=O)Nc2ccccc2N)cc1 | 20.5%
O=C(CSc1nccc(=O)[nH]1)Nc1ccc([N+](=O)[O-])cc1 | -3.55%
C[C@H](CO)N1C[C@H](C)[C@H](CN(C)S(=O)(=O)c2cn(C)cn2)Oc2c(NC(=O)c3ccc(-c4nccs4)cc3)cccc2C1=O | -4.22%
Cc1noc(C)c1NC(=O)Nc1ccc2c(c1)C(=O)N([C@@H](C)CO)C[C@@H](C)[C@H](CN(C)Cc1ccc(C(F)(F)F)cc1)O2 | -0.382%
CC(=O)Nc1nc2ccccc2s1 | -10.3%
CC(C)NC(=O)Nc1ccc2c(c1)C(=O)N([C@@H](C)CO)C[C@H](C)[C@H](CN(C)S(=O)(=O)c1cccs1)O2 | -11.3%
Cc1nc(SCC(=O)O)[nH]c(=O)c1Oc1ccccc1 | -13.2%
CC(=O)c1c(C)nn(CC(O)COc2ccc3cc(Br)ccc3c2)c1C (stereo not drawn) | 50.6%
C[C@H](CO)N1C[C@H](C)[C@H](CN(C)C(=O)Nc2ccccc2)Oc2ccc(NC(=O)C3CC3)cc2CC1=O | -0.845%
CCc1ccccc1NC(=O)Cn1cnc2scc(-c3ccc(OC)cc3)c2c1=O | 27.3%

From PubChem BioAssay AID2240 (Broad Institute, 2010)
